PubChem BioAssay AID1063 (University of Pittsburgh Molecular Library Screening Center, 2008)
The whole screen tested about 200,000 compounds, of which about 18,000 (9%) were called active. Many of the other results were omitted from the sample, so actives are more common in it than they were. Values without a mark were called inactive. Cut-off read from the data, not from the text of the source: active = inhibition above about 50%; inactive = the rest.

assay: antileishmanial activity against promastigotes – primary screen (AID 1063); settings: Leishmania major promastigotes, resazurin fluorescence viability; at 10 µM; hits give high values;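 note: promastigotes grown with compound for 44 hours at 28 °C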

Going from `COC(=O)c1ccc(CSc2nnc(N)s2)o1` to `CCOc1ccccc1Nc1nnc(SCC(=O)Nc2cc(C)on2)s1`, the inhibition rises from -5.93% to 4.84%.

First: CCC(c1nnnn1Cc1ccco1)N(Cc1cc2cc(OC)ccc2[nH]c1=O)C1CCCCC1 (centres undefined)
Second: CCC(c1nnnn1Cc1ccco1)N(CCc1ccccc1)Cc1cc2cccc(C)c2[nH]c1=O (centres undefined)
The inhibition of the first is higher: 49.5% for the first, 39.7% for the second.

First: CN(C)c1ccc(C(CC(=O)O)C(=O)O)cc1 (centres undefined)
Second: CC(CC(=O)O)CC(=O)NNC(=O)c1cccc(Br)c1 (centres undefined)
The inhibition of the first is higher: -3.91% for the first, -4.63% for the second.

First: Cc1cccc(NC(=O)c2nnn(-c3cccc(C(F)(F)F)c3)c2N)c1
Second: Cc1cccc(NC(=O)/C(=C\c2ccco2)NC(=O)c2ccccc2)c1
The inhibition of the first is higher: 3.89% for the first, 3.51% for the second.

Going from `Cc1ncn(C23CC4CC(CC(O)(C4)C2)C3)n1` to `CCC1CCCCN1C(=O)CSc1nc(C)cc(C)n1` (centres undefined), the inhibition rises from -5.82% to 11.3%.

Compared with `O=S(=O)(c1ccccc1)c1nc(-c2ccccc2F)oc1NCc1cccnc1`, `O=C1c2ccccc2NC(c2ccccn2)N1NS(=O)(=O)c1ccccc1` (centres undefined) is higher in inhibition: 0.99% for the first, 2.46% for the second.

First: CCCCC(NC(=O)c1cccc(Br)c1)C(=O)O (centres undefined)
Second: CCCC(=O)OCC(=O)Nc1cc(Cl)ccc1[N+](=O)[O-]
The inhibition of the first is higher: 21.1% for the first, -6.12% for the second.

Going from `COc1ccc(C)cc1-n1nnnc1SCc1nc2ccccc2c(=O)[nH]1` to `COc1ccc2c(c1OC)C(=O)OC2c1c(O)nc(SC)n(-c2ccccc2)c1=O` (centres undefined), the inhibition falls from 2.27% to -6.91%.

First: Cc1nc(-c2ccc(Cl)cc2)sc1C(=O)CBr
Second: O=C(CSc1nc2ccc([N+](=O)[O-])cc2[nH]1)c1ccc(Cl)cc1
The inhibition of the first is lower: -12.4% for the first, -1.01% for the second.

Going from `CCCn1c(=S)[nH]c2ccc(C(F)(F)F)cc21` to `CCOC(=O)CSc1nc2ccc(C)cc2[nH]1`, the inhibition falls from -2.71% to -4.89%.

Compared with `COc1ccc(OC)c(Nc2nc(-c3ccc(O)c(O)c3)cs2)c1`, `COc1ccc(-c2csc(Nc3ccccn3)n2)cc1` is lower in inhibition: 20.7% for the first, 15.6% for the second.

Going from `Cc1[nH]c2ccccc2c1-c1ccc(Cl)nn1` to `Cc1nc2ccccc2c(C)c1C(=O)c1ccc(F)cc1`, the inhibition falls from -2.46% to -3.66%.

Going from `COC(=O)C(NS(=O)(=O)c1ccc(F)cc1)c1ccccc1` (centres undefined) to `CCOC(=O)C1(S(=O)(=O)c2ccc(Cl)cc2)CCN(Cc2ccccc2)CC1`, the inhibition rises from -1.84% to 29.3%.

Going from `CS/C(=C\[N+](=O)[O-])Nc1ccc(C)cc1` to `O=C(O)/C=C/C(=O)NNc1ccc([N+](=O)[O-])cc1`, the inhibition falls from -1.56% to -9.99%.

Compared with `CCc1nnc(NC(=O)c2cccc(S(=O)(=O)N(C)c3ccc(OC)cc3)c2)s1`, `CCOC(=O)c1cccc(NC(=O)CN(c2ccc(C)cc2)S(=O)(=O)c2c(C)noc2C)c1` is higher in inhibition: -0.19% for the first, 22.7% for the second.

Compared with `O=C(Cc1ccccc1)NC(=S)Nc1ccc(N2CCCCC2)cc1`, `N#C/C(=C/c1ccc(N2CCCCC2)o1)C(=O)NCCc1c[nH]c2ccccc12` is higher in inhibition: -9.12% for the first, 0.13% for the second.

Going from `Cc1ccc(-n2c(C)cc(C(=O)CN3C(=O)C(=O)N(C4CCCC4)C3=O)c2C)cc1` to `COc1ccc(-n2c(C)cc(C(=O)CSc3nnc(-c4cccs4)o3)c2C)cc1`, the inhibition rises from -5.85% to -4.2%.

First: Cc1nn(-c2ccc([N+](=O)[O-])cc2)c(N)c1-c1ccccc1
Second: O=C(Nn1cnnc1)c1ccc([N+](=O)[O-])cc1
The inhibition of the first is higher: -4.1% for the first, -11.1% for the second.

Compared with `CC(C)(C)NC(=O)NC(=O)COC(=O)Cc1c(F)cccc1Cl`, `CCCCN(CC(=O)NC(C)(C)C)C(=O)C(=O)Nc1ccc2c(c1)OCCO2` is lower in inhibition: 2.42% for the first, -6.64% for the second.

First: O=C(CSc1cccc[n+]1[O-])NCCCc1ccccc1
Second: COc1ccccc1NC(=O)CCCc1c[nH]c2ccccc12
The inhibition of the first is higher: 1.17% for the first, -1.94% for the second.

Going from `COC(=O)c1ccccc1NC(=O)C1CC(=O)N(c2ccc(OC)cc2)C1` (centres undefined) to `COc1cccc(N2CC(C(=O)Nc3c(C)cccc3C)CC2=O)c1` (centres undefined), the inhibition rises from -10.5% to 2.01%.

Going from `COc1cccc(NC(=O)Nc2nnc(N3CCCCC3C)s2)c1` (centres undefined) to `COc1ccc(NS(=O)(=O)c2cc(NC(=O)C3CCCCC3)ccc2N2CCOCC2)cc1`, the inhibition rises from 3.59% to 16.6%.

First: CCOC(=O)CCCN1CC(O)=C(c2nc3ccccc3s2)C1=N
Second: COC(=O)CCC(=O)N1CCCC(CO)(Cc2ccccc2)C1 (centres undefined)
The inhibition of the first is higher: 17% for the first, -4.47% for the second.

First: CC(C)n1c(=O)[nH]c2cc(C(=O)Nc3ccccc3)ccc21
Second: CCOc1ccc(C(=O)NC(=S)Nc2ccc(NC(=O)C(C)C)cc2)cc1[N+](=O)[O-]
The inhibition of the first is higher: -2.18% for the first, -7.33% for the second.

First: O=C(N/N=C/c1ccco1)c1ccc(C(=O)N/N=C/c2ccco2)o1
Second: O=C(Cc1ccc([N+](=O)[O-])cc1)N/N=C/c1ccco1
The inhibition of the first is lower: -1.3% for the first, 2.95% for the second.

Going from `COC(=O)c1nn(-c2cccc(Cl)c2)ccc1=O` to `COc1cccc(OC)c1C(=O)NC(=S)Nc1ccc(N2CCOCC2)c(Cl)c1`, the inhibition rises from -3.04% to 21.4%.

Compared with `COc1cc(NC(=O)CSc2nnc3ccc(-c4ccncc4)nn23)cc(OC)c1`, `COc1ccc(/C=C/C(=O)Nc2ccc3c(c2)OCCO3)cc1OC` is higher in inhibition: -2.79% for the first, 13.8% for the second.

Compared with `O=C(c1ccncc1)N1CCN(c2ccc3ccccc3n2)CC1`, `CCOC(=O)C1(S(=O)(=O)c2ccccc2)CCN(Cc2ccccc2)CC1` is higher in inhibition: -1.56% for the first, 1.91% for the second.

Compared with `Cc1noc(C)c1S(=O)(=O)N(CC(=O)NCc1ccc(Cl)cc1)c1ccc2c(c1)OCO2`, `COc1ccc(N(CC(=O)Nc2ccc(C)cc2C)S(=O)(=O)c2ccccc2[N+](=O)[O-])c(OC)c1` is higher in inhibition: -4.31% for the first, 9.22% for the second.

Compared with `Cc1cc(C)cc(NC(=S)NCCc2c[nH]c3ccccc23)c1`, `O=C(Nc1ccc2ccccc2c1)/C(=C\c1ccc2c(c1)OCO2)NC(=O)c1ccco1` is lower in inhibition: 10.6% for the first, 1.7% for the second.

First: CCOc1ccc(S(=O)(=O)Nc2ccncc2)c(C)c1C
Second: Cc1nn(C)c(C)c1S(=O)(=O)N1CCC(CO)(Cc2ccc(Cl)cc2)CC1
The inhibition of the first is lower: -6% for the first, 2.5% for the second.

Going from `O=C(CCn1ccc([N+](=O)[O-])n1)Nc1nccs1` to `COCCNC(=O)C(c1ccc(O)cc1)N(C(=O)CCC(=O)Nc1nccs1)c1ccc(C)cc1` (centres undefined), the inhibition falls from 11.6% to -10.6%.

Compared with `CC(=O)c1cnc(-c2ccccc2)s1`, `COc1cccc(CC2(CO)CCN(Cc3cnc(-c4cccc(C)c4)nc3)CC2)c1` is higher in inhibition: -5.94% for the first, 4.89% for the second.

First: CN1CCCN(C(=O)C2CCCCC2)CC1
Second: N#C/C(=C\c1ccc(N2CCOCC2)o1)C(=O)N1CCOCC1
The inhibition of the first is lower: 0.8% for the first, 39.9% for the second.

First: COc1ccc(C(=O)Nc2sc(C)c(C)c2CN2CCOCC2)cc1
Second: Cn1ncc(N2CCN(S(=O)(=O)c3ccc(Br)cc3)CC2)c(Cl)c1=O
The inhibition of the first is lower: -3.61% for the first, 39.2% for the second.

Compared with `OCCCC1CCCCN1Cc1nc(Cc2ccccc2Cl)no1` (centres undefined), `CCCCCCCCCCOC(=O)C[N+](C)(C)CC1CCCCC1O` (centres undefined) is higher in inhibition: -4.56% for the first, -3.34% for the second.

Going from `CC(OC(=O)c1ccccc1N1C(=O)C2C3CCC(C3)C2C1=O)C(=O)c1ccccc1` (centres undefined) to `O=C1CC(=O)Nc2cc(S(=O)(=O)N3CCN(c4cccc(C(F)(F)F)c4)CC3)ccc2N1`, the inhibition falls from 32% to -5.33%.

Compared with `Cc1cc(C)nc(Nc2ncn[nH]2)n1`, `CCCCS(=O)c1snnc1C` (centres undefined) is higher in inhibition: -7.12% for the first, -4.06% for the second.

With `CCC(c1nnnn1Cc1ccco1)N(CCc1ccccc1)Cc1cc2ccc(OC)cc2[nH]c1=O` (centres undefined) the inhibition was 85.7% (active).
For `Cc1nc([N+](=O)[O-])nn1C12CC3CC(CC(Br)(C3)C1)C2`, the inhibition was 98.2% (active).
In the case of `C/C(Cc1ccccc1)=N\NC(=O)CNC(=O)c1cccc(Br)c1`, the inhibition is reported as 51.4% (active).
With `COc1ccc(C)cc1Nc1nc(-c2c(C)[nH]c3ccccc23)cs1` the inhibition was 97.8% (active).
With `COc1ccc(-n2c(C)cc(C(=O)CN3C(=O)NC4(CCc5ccccc54)C3=O)c2C)cc1` (centres undefined) the inhibition was 98.6% (active).
In the case of `COc1cccc(Nc2nnc(SCC(=O)N3CC(C)OC(C)C3)s2)c1` (centres undefined), the inhibition is reported as 51.2% (active).
For `COc1ccc(C(=O)CSc2nnc(NC(=O)C3CC(=O)N(c4cccc(OC)c4)C3)s2)cc1` (centres undefined), the inhibition was 56.9% (active).
For `CCOc1ccc(C(=O)NC(=S)Nc2ccc(N3CCOCC3)c(Cl)c2)cc1[N+](=O)[O-]`, the inhibition was 100% (active).
In the case of `Cc1noc(C)c1S(=O)(=O)N(CC(=O)Nc1ccc2c(c1)OCCO2)c1ccc(C(C)C)cc1`, the inhibition is reported as 55.8% (active).
With `CC(=O)Nc1ccc(C(=O)CSc2nc3ccc(C)cc3[nH]2)cc1` the inhibition was 52.9% (active).
In the case of `COc1ccc(NS(=O)(=O)c2cc(NC(=O)/C=C/c3cc(OC)c(OC)c(OC)c3)ccc2N2CCCCC2)cc1`, the inhibition is reported as 61.7% (active).
For `COc1cccc(CNCCc2c[nH]c3ccccc23)c1OCc1ccccc1F`, the inhibition was 101% (active).
In the case of `COc1ccc2c(c1OC)C(=O)OC2Nc1nc(-c2ccccc2)cs1` (centres undefined), the inhibition is reported as 99.8% (active).
With `COc1ccc(CC2(CO)CCN(Cc3cnn(C)c3)CC2)cc1` the inhibition was 91.4% (active).
In the case of `COC(=O)c1ccc(CN2CCC(CO)(Cc3ccc(OC)cc3)CC2)cc1`, the inhibition is reported as 86.4% (active).
For `CCOC(=O)C1(CCOC)CCN(Cc2ccc(C(=O)OC)cc2)CC1`, the inhibition was 81.1% (active).
For `O=C(Nc1ccc2ccccc2c1)/C(=C/c1cccc(Br)c1)NC(=O)c1ccco1`, the inhibition was 76.3% (active).
For `N#C/C(=C/c1ccc(N2CCOCC2)o1)C(=O)N1CCOCC1`, the inhibition was 54.5% (active).
